Assay results taken from PubChem BioAssay AID1508601 (ICCB-Longwood Screening Facility, Harvard Medical School, 2020).
The campaign covered roughly 5,700 compounds. About 85 (1%) were called active. This is one part of a sample in which actives are shown more often than they occur. Cut-off read from the data, not from the text of the source: active = p53-positive nuclei above about 36% (passing the limit was not always enough); inactive = the rest.

How the values were obtained:
[1] = p53 stabilisation in HPV-positive human cells, imaging, p53-positive nuclei imaging, 24 h, 48 h (AID 1508601); settings: 24/48 h
[2] = molecular target: Cellular tumor antigen p53 (Homo sapiens) (UniProt P04637); test: as above; settings: 24/48 h, stronger effect = higher value
Cellular tumor antigen p53 (Homo sapiens), sequence (P04637 whole entry, looked up): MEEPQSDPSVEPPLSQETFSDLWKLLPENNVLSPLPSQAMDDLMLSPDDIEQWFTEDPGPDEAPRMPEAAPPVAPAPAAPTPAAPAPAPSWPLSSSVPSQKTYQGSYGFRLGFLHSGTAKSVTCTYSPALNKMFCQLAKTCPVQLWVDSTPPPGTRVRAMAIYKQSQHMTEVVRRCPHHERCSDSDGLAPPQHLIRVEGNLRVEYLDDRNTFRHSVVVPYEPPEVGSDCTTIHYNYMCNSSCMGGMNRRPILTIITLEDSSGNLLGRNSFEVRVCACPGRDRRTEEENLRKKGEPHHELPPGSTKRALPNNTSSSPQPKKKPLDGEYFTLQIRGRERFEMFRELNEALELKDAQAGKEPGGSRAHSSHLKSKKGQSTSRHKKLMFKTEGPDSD

[3] = measured here: cell number at 24 h, concentration not given here
[4] = measured here: cell number at 48 h, concentration not given here
[5] = measured here: p53 positive nuclei at 24 h, concentration not given here
[6] = measured here: cell number at 24 h, Library stock concentration: 3.33 mM
[7] = measured here: cell number at 48 h, Library stock concentration: 3.33 mM
[8] = Library stock concentration: 3.33 mM
[9] = measured here: p53 positive nuclei at 24 h, Library stock concentration: 3.33 mM

## O=C1Cc2c([nH]c3ccc(Br)cc23)-c2ccccc2N1
[1]; [3]
  nuclei count, normalised: 97.1%
[1]; [4]
  nuclei count, normalised: 104%
[2]; concentration not given here
  p53-positive nuclei, normalised: -0.0157% (inactive)
[2]; [5]
  p53-positive nuclei, normalised: 0.0601%

## O=C1C(c2c(O)[nH]c3ccccc23)=Nc2ccccc21
[1]; [6]
  nuclei count, normalised: 97.7%
[1]; [7]
  nuclei count, normalised: 95.2%
[2]; [8]
  p53-positive nuclei, normalised: 0.364% (inactive)
[2]; [9]
  p53-positive nuclei, normalised: -0.221%

## OCC1OC(n2cnc3c2NC=NCC3O)CC1O (stereo unspecified)
[1]; measured here: cell number at 24 h, Library stock concentration: 500 nM
  nuclei count, normalised: 123%
[1]; measured here: cell number at 24 h, Library stock concentration: 1.5 uM
  nuclei count, normalised: 117%
[1]; measured here: cell number at 24 h, Library stock concentration: 4.6 uM
  nuclei count, normalised: 116%
[1]; measured here: cell number at 24 h, Library stock concentration: 13.7 uM
  nuclei count, normalised: 127%
[1]; measured here: cell number at 24 h, Library stock concentration: 41 uM
  nuclei count, normalised: 122%
[1]; measured here: cell number at 24 h, Library stock concentration: 123 uM
  nuclei count, normalised: 124%
[1]; measured here: cell number at 24 h, Library stock concentration: 370 uM
  nuclei count, normalised: 121%
[1]; measured here: cell number at 24 h, Library stock concentration: 1.111 mM
  nuclei count, normalised: 120%
[1]; measured here: cell number at 24 h, Library stock concentration: 3.333 mM
  nuclei count, normalised: 122%
[1]; measured here: cell number at 24 h, Library stock concentration: 10 mM
  nuclei count, normalised: 117%
[1]; measured here: cell number at 48 h, Library stock concentration: 500 nM
  nuclei count, normalised: 119%
[1]; measured here: cell number at 48 h, Library stock concentration: 1.5 uM
  nuclei count, normalised: 112%
[1]; measured here: cell number at 48 h, Library stock concentration: 4.6 uM
  nuclei count, normalised: 114%
[1]; measured here: cell number at 48 h, Library stock concentration: 13.7 uM
  nuclei count, normalised: 119%
[1]; measured here: cell number at 48 h, Library stock concentration: 41 uM
  nuclei count, normalised: 118%
[1]; measured here: cell number at 48 h, Library stock concentration: 123 uM
  nuclei count, normalised: 113%
[1]; measured here: cell number at 48 h, Library stock concentration: 370 uM
  nuclei count, normalised: 117%
[1]; measured here: cell number at 48 h, Library stock concentration: 1.111 mM
  nuclei count, normalised: 114%
[1]; measured here: cell number at 48 h, Library stock concentration: 3.333 mM
  nuclei count, normalised: 113%
[1]; measured here: cell number at 48 h, Library stock concentration: 10 mM
  nuclei count, normalised: 114%
[2]; Library stock concentration: 500 nM
  p53-positive nuclei, normalised: -0.173% (inactive)
[2]; Library stock concentration: 1.5 uM
  p53-positive nuclei, normalised: -0.175% (inactive)
[2]; Library stock concentration: 4.6 uM
  p53-positive nuclei, normalised: -0.091% (inactive)
[2]; Library stock concentration: 13.7 uM
  p53-positive nuclei, normalised: -0.0972% (inactive)
[2]; Library stock concentration: 41 uM
  p53-positive nuclei, normalised: 0.0195% (inactive)
[2]; Library stock concentration: 123 uM
  p53-positive nuclei, normalised: 0.029% (inactive)
[2]; Library stock concentration: 370 uM
  p53-positive nuclei, normalised: -0.058% (inactive)
[2]; Library stock concentration: 1.111 mM
  p53-positive nuclei, normalised: -0.0904% (inactive)
[2]; Library stock concentration: 3.333 mM
  p53-positive nuclei, normalised: -0.125% (inactive)
[2]; Library stock concentration: 10 mM
  p53-positive nuclei, normalised: -0.0529% (inactive)
[2]; measured here: p53 positive nuclei at 24 h, Library stock concentration: 500 nM
  p53-positive nuclei, normalised: -0.0351%
[2]; measured here: p53 positive nuclei at 24 h, Library stock concentration: 1.5 uM
  p53-positive nuclei, normalised: -0.148%
[2]; measured here: p53 positive nuclei at 24 h, Library stock concentration: 4.6 uM
  p53-positive nuclei, normalised: -0.0281%
[2]; measured here: p53 positive nuclei at 24 h, Library stock concentration: 13.7 uM
  p53-positive nuclei, normalised: 0.0187%
[2]; measured here: p53 positive nuclei at 24 h, Library stock concentration: 41 uM
  p53-positive nuclei, normalised: -0.0912%
[2]; measured here: p53 positive nuclei at 24 h, Library stock concentration: 123 uM
  p53-positive nuclei, normalised: -0.0944%
[2]; measured here: p53 positive nuclei at 24 h, Library stock concentration: 370 uM
  p53-positive nuclei, normalised: -0.0326%
[2]; measured here: p53 positive nuclei at 24 h, Library stock concentration: 1.111 mM
  p53-positive nuclei, normalised: -0.148%
[2]; measured here: p53 positive nuclei at 24 h, Library stock concentration: 3.333 mM
  p53-positive nuclei, normalised: -0.0881%
[2]; measured here: p53 positive nuclei at 24 h, Library stock concentration: 10 mM
  p53-positive nuclei, normalised: -0.148%

## CC(C)C[C@H](NC(=O)[C@@H](O)[C@H](N)Cc1ccccc1)C(=O)O
[1]; [3]
  nuclei count, normalised: 97.2%
[1]; [4]
  nuclei count, normalised: 105%
[2]; concentration not given here
  p53-positive nuclei, normalised: -0.0349% (inactive)
[2]; [5]
  p53-positive nuclei, normalised: -0.0296%

## CC(C)CC(NC(=O)C(Cc1ccccc1)NC(=O)c1cnccn1)B(O)O (stereo unspecified)
[1]; [6]
  nuclei count, normalised: 47.9%
[1]; [7]
  nuclei count, normalised: 41.9%
[2]; [8]
  p53-positive nuclei, normalised: 106% (active)
[2]; [9]
  p53-positive nuclei, normalised: 125%
